Compound activity (PubChem BioAssay)
Compounds with a hit are over-represented: about 7.4% of the library has one in this group of screens.
FXIa inh mix = FXIa protease inhibitors in compound pools, primary screen, biochemical, 10-compound mixtures | Coagulation factor XI (Homo sapiens), P03951 | purified FXIa, fluorogenic substrate, pooled mixtures | inhibition, % at 5 µM | 0.19% of 62,000 active | AID 680, 2007;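 further: each value is inhibition by a whole ten-compound pool holding the compound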
D1 mod = D1 CRE-luciferase signal change, two-sided – cell-based, HEK293 D1, dopamine EC30, D1 allosteric modulator project, primary screen; D(1A) dopamine receptor (Homo sapiens), P21728; dopamine EC30 potentiation; actives deviate in either direction; B-score at 10 µM; 5.9% of 58,000 active; AID 641, 2007;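 active means luminescence count or its row- and column-corrected plate score outside the 99.7% band of the plate's sample wells, on either side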
DAT uptake mod = changed hDAT dopamine uptake under cocaine IC80, either direction, primary screen, cocaine antagonist project, cell-based, LLC-PK1 hDAT, [14C]-dopamine uptake, MLSMR | B-score at 10 µM | Sodium-dependent dopamine transporter (Homo sapiens), Q01959 | 1.3% of 110,000 active | LLC-PK1 hDAT cells, [14C]-dopamine uptake with cocaine IC80; actives deviate in either direction;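 active means Z score or B-score, a plate-position-corrected score, falls beyond the plate's 99.7% confidence bounds, in either direction; inactive means both scores lie inside the 99.7% bounds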
FXIIa mix inh = human factor XIIa inhibitors, primary screen, biochemical, pooled compound mixtures, fluorogenic substrate; Coagulation factor XII (Homo sapiens), P00748; purified FXIIa; inhibition, % at 5 µM; 0.2% of 62,000 active
M1 agonist = M1 muscarinic receptor agonists, primary screen, CHO-M1 cells, Fluo-4 calcium, agonist mode | Muscarinic acetylcholine receptor M1 | Fluo-4 calcium fluorescence; hits give high values | B-score at 10 µM | 3% of 64,000 active | AID 626, 2007;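 active means fluorescence rise, raw or as B-score row- and column-corrected plate score, outside the 99.7% band of its plate's samples, either direction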
M1 antagonist = antagonists of rat M1 muscarinic receptor | Muscarinic acetylcholine receptor M1 (Rattus norvegicus), P08482 | CHO-M1 cells, Fluo-4 calcium, ACh EC80 antagonist mode; hits give low values | B-score at 10 µM | 3.4% of 64,000 active;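 active means calcium fluorescence response, raw or row-and-column corrected B-score, differing from the plate sample mean either way at a set confidence level, mostly lower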
Target sequence (P08482 whole entry, looked up): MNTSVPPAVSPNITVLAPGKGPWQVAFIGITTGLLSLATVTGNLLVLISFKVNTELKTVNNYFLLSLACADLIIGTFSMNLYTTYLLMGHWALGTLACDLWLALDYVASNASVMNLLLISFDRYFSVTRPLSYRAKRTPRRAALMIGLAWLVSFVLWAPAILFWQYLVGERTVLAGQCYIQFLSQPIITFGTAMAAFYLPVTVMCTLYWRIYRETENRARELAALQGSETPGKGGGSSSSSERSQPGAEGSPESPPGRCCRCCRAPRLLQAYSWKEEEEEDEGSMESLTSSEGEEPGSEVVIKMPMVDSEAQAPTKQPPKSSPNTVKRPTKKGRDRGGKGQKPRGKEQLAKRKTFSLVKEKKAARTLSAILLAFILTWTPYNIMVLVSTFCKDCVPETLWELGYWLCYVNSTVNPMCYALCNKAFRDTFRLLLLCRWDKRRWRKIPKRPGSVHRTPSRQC
D1 mod confirm = D1 receptor positive allosteric modulators, retest, confirmation, cell-based, HEK293 D1, CRE-luciferase, duplicate; AID 642, 2007; dopamine EC30 potentiation; hits give high values; 88% of 2,200 active; luminescence at 10 µM; shares compounds with D1 mod;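 active means luminescence in either of two replicates above the same-plate mean plus 3 SD of the low-dose dopamine control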
D1 ag no DA = D1 receptor agonism without dopamine, confirmation, mechanism study for D1 allosteric modulator project, cell-based, HEK293 D1, CRE-luciferase, secondary assay 1. AID 646, 2007. shares compounds with D1 mod. luminescence at 10 µM. luminescence, no dopamine; hits give high values. 0.8% of 1,900 active; in the data active means luminescence above about 3900
Isoprot counter = isoproterenol response counter-screen activity for D1 modulators | 63% of 2,200 active | HEK293 D1 CRE-luciferase, isoproterenol EC30 counter-screen | AID 647 | shares compounds with D1 mod | calls only at 10 µM;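 active means luminescence in either replicate above plate mean of wells with a partly effective reference agonist dose plus 3 SD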;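 further: isoproterenol raises cAMP through native beta-adrenoceptor Gs so signal bypasses D1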
Numbers stand for hits; n = inactive; x = no result shown; + = active, no number. Unless noted, no stated cut-off is given here; in the data, active means inhibition above about 20% (passing the limit was not always enough); inactive means the rest.

SMILES	FXIa inh mix	D1 mod	DAT uptake mod	FXIIa mix inh	M1 agonist	M1 antagonist	D1 mod confirm	D1 ag no DA	Isoprot counter
COc1cccc(Nc2nc(N)nc(C(F)(F)F)n2)c1	n	11	n	n	n	n	14320	n	+
CCC(C)Nc1nc2c(c(=O)[nH]c(=O)n2C)n1CCC(C)C (configuration not stated)	n	17	n	n	n	n	18228	n	+
N#Cc1ccccc1Cn1cc(C#N)c2ccccc21	x	x	n	x	x	x	x	x	x
CCOc1ccc(-c2[nH]nc3c2C(c2ccc4c(c2)OCO4)C(C#N)=C(N)O3)cc1OC (configuration not stated)	n	2.4	n	n	n	n	10328	10840	+
Cc1ccc(S(=O)(=O)N/N=C\c2cn(-c3ccccc3)nc2-c2ccccc2)cc1	x	x	n	x	x	x	x	x	x
CC1CC(C)CN(C(=O)COc2ccc(-c3nnco3)cc2)C1 (configuration not stated)	n	n	n	n	n	n	x	x	x
COCCSc1nc2c(c(=O)[nH]c(=O)n2C)n1CCC(C)C	n	11	x	n	n	n	21024	n	+
CCOC(=O)c1cc2c(=O)n3ccccc3nc2n(CCCOC)c1=NC(C)=O	n	4.65	x	n	n	n	9064	x	n
COc1ccc(-c2cc(C(F)F)n3ncc(C(=O)N4CCSCC4)c3n2)cc1	n	5.2	n	n	n	n	8908	n	+
CCCc1cc(C(=O)Nc2sc(C(C)=O)c(C)c2C(=O)OCC)no1	n	6.5	n	n	n	n	7336	n	n
COc1ccc(Cl)cc1S(=O)(=O)NCc1cccs1	n	n	n	n	n	n	x	x	x
COC(=O)c1cc(Cc2ccc(N)c(C(=O)OC)c2)ccc1N	n	3.03	n	n	n	n	7532	x	+
Cc1cc(C)n2nc3ccccc3c2n1	n	2.8	n	n	n	n	10324	n	+
Cc1nc(N2CCOCC2)c2oc3ccccc3c2n1	n	4.6	n	n	n	n	13356	n	+
CCOC(=O)c1c(NC(=O)Cc2cccs2)sc(C(=O)NC2CCCC2)c1C	x	x	n	x	x	x	x	x	x
C=C(C)c1cccc(C(C)(C)NC(=O)Nc2ncccn2)c1	n	n	n	n	n	n	x	x	x
COc1cc(OC)cc(C(C)=O)c1	n	8.5	n	n	n	n	24876	n	+
CCCc1nc(N)c(C#N)c(-c2ccco2)c1CC	n	6.72	n	n	n	n	9040	n	+
CCCNC(=O)C(C)n1c2ccccc2c2nc(=O)cc(C)n21 (configuration not stated)	x	x	n	x	x	x	x	x	x
COc1cc2c(cc1OC)C1=C(C#N)CC/C(=N\S(=O)(=O)c3ccccc3)N1CC2	n	8.72	n	n	n	n	18960	x	+
COC(=O)c1ccc(-c2ccco2)n1Cc1ccccc1Cl	x	x	n	x	x	x	x	x	x
COC(=O)c1c(NC(=O)Cc2cccs2)sc(C(=O)N2CCCCC2)c1C	n	7.3	n	n	n	n	25076	n	+
CCOc1ccc(NC(=O)CSc2nnc(Cn3c(=O)sc4ccccc43)n2C)cc1	n	n	n	n	n	n	x	x	x
CCOC(=O)c1[nH]cnc1C(=O)Nc1ccccn1	n	4	n	n	n	n	10664	n	n
Cc1ccn2c(NC3CCCCC3)c(C)nc2c1	n	n	n	n	n	n	x	x	x
SMILES	FXIa inh mix	D1 mod	DAT uptake mod	FXIIa mix inh	M1 agonist	M1 antagonist	D1 mod confirm	D1 ag no DA	Isoprot counter
Nc1nc(Nc2ccc(Cl)cc2Cl)nc(C(F)(F)F)n1	n	11	n	n	n	n	13920	x	+
Cc1cccc(-n2ncc3c(N4CCC5(CC4)OCCO5)ncnc32)c1	n	n	n	n	n	n	x	x	x
COc1cc(C(=O)Nc2ccc3c(c2)OCCO3)ccc1-n1cnnn1	n	x	n	n	n	n	x	x	x
Cc1cc(Cl)c(S(=O)(=O)N2CCCCCC2)cc1OCC(N)=O	n	n	n	n	n	n	x	x	x
CCCc1cc2c(cc1NC(=O)c1ccc(C)cc1)OCO2	x	x	n	x	x	x	x	x	x
N#Cc1c2n(c3c(=O)n(Cc4ccccc4Cl)cnc13)CCCC2	n	3.4	n	n	n	n	9264	n	+
COc1ccc(NC(=O)CSc2nc3ccccc3c(=O)n2-c2ccc3c(c2)OCO3)c(OC)c1	n	3.92	n	n	n	n	8076	n	+
O=c1ccn(Cc2ccccc2)c(=O)n1Cc1ccccc1	n	2.9	2.8	n	n	n	12736	n	+
CCOC(=O)c1cnn(-c2cccc(Cl)c2)c1N	n	4.6	n	n	n	n	12468	n	n
O=C(Nc1ccc(F)cc1F)c1cc2ncc(Br)cn2n1	n	n	n	n	n	n	x	x	x
O=C(NC1CC1)C1=C[C@@H](c2ccc3c(c2)OCO3)C[C@@H](OCCCCO)O1	x	x	n	x	x	x	x	x	x
CCc1ccc(C2=Nn3c(nnc3-c3cccs3)SC2)cc1	n	8.81	n	n	n	n	6272	n	n
O=C(Nc1ccccc1)c1ccc(N2CCN(c3ccccn3)CC2)c(S(=O)(=O)N2CCOCC2)c1	x	x	n	x	x	x	x	x	x
O=C(CSc1nc2c(c(=O)n1-c1ccc(Cl)cc1)SCC2)NCC1CCCO1 (configuration not stated)	n	n	x	n	n	n	x	x	x
COc1ccc(-c2cc(C(=O)N3CCCCC3)no2)cc1OC	n	9.48	n	n	n	n	14812	x	+
Cc1ccc(Nc2nc(N)nc(CC#N)n2)cc1	n	6.6	n	n	n	n	14616	x	+
CCOC(=O)c1c(C2CC2)csc1NC(C)=O	n	4.88	n	n	n	n	9548	n	n
COc1ccc(-c2nc(C(N)=O)c3[nH]c(=O)n(-c4cccc(C)c4)c3n2)c(OC)c1	n	7.7	n	n	n	n	10376	n	+
CCOc1ccc2cc(C#N)c(SCC(=O)N3CCC(C)CC3)nc2c1	n	7.23	n	n	n	n	6372	n	+
